Shown are actives, neighbours in structure and some others; about 4.2% of the full set was active somewhere.
RecA intein inh: Mtb RecA intein splicing inhibitors, primary screen, biochemical, fluorescence, HTS | Protein RecA (Mycobacterium tuberculosis (strain ATCC 25618 / H37Rv)), P9WHJ3 | cell-free RecA intein splicing | inhibition, % (test concentration not listed) | actives 0.75% (n = 290,000) | AID 2221, 2009; in the data active = inhibition above about 30%;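 also: 0% = vehicle wells and 100% = reference inhibitor control wells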
FBA Mtb inh: Mtb FBA enzyme inhibitors, primary screen, biochemical, fluorescence, strain H37Rv; inhibition, % at 1 µM; AID 588726, 2011; Fructose-bisphosphate aldolase (Mycobacterium tuberculosis (strain ATCC 25618 / H37Rv)), …; actives 2.3% (n = 360,000); purified M. tuberculosis FBA, fluorescence read-out; in the data active = inhibition above about 27%;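 also: 0% = vehicle and 100% = reference inhibitor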
Target sequence (P9WQA3 whole entry, looked up): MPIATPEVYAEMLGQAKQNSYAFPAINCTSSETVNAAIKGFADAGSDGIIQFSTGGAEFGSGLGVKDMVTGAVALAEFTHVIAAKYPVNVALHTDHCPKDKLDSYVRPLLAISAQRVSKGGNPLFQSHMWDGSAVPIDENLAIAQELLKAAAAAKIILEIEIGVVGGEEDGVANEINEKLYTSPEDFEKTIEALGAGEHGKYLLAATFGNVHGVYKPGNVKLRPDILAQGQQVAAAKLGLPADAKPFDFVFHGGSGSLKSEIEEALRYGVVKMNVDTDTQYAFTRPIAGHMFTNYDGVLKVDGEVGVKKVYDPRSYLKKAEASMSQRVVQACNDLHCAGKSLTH
CCHFV vOTU inh: CCHFV vOTU protease inhibitors, primary screen, biochemical, Pep-AMC substrate, fluorescence; inhibition, % at 11.5 µM; actives 0.55% (n = 370,000); AID 651958, 2012; also: 0% = vehicle wells with enzyme and 100% = no enzyme wells
GDH-TPI counter: GDH-TPI coupling enzyme inhibitors, primary screen, artefact control for M. tuberculosis FBA inhibitor project, biochemical, absorbance, full deck. actives 1.2% (n = 360,000). inhibition, % at 4.8 µM. GDH-TPI coupled enzyme counterscreen, NADH absorbance;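 also: 0% = DMSO wells and 100% = wells lacking the enzyme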
Active calls of the source: *. Rule as the data show it, unless noted: active = inhibition above about 30%; inactive = the rest.

Screening Cc1ccc(-n2c(O)c(/C=N/NC(=O)C3COc4ccccc4O3)c3ccccc3c2=O)cc1 (centres undefined) returned RecA intein inh -14.2, FBA Mtb inh 15.3, CCHFV vOTU inh -8.6 and GDH-TPI counter 4.9.
For Cc1cc(C)n2nc3ccccc3c2n1 the results were RecA intein inh -2.0, FBA Mtb inh 0.0, CCHFV vOTU inh 2.4 and GDH-TPI counter 15.9.
Screening Cc1c(O)ccc2c3c(c(=O)oc12)CCCC3 returned FBA Mtb inh 193.3*, CCHFV vOTU inh -132.2 and GDH-TPI counter 11.7.
For Cc1c(-c2nc3ccccc3[nH]2)cnn1C the results were FBA Mtb inh 2.5, CCHFV vOTU inh -12.8 and GDH-TPI counter 10.1.
For Cc1ccc(S(=O)(=O)c2cc3c(=O)n4ccccc4nc3n(C3CCCC3)c2=N)cc1 the results were RecA intein inh -26.1, FBA Mtb inh 5.2, CCHFV vOTU inh 4.2 and GDH-TPI counter 11.2.
CC(C)OCCCn1c(=NC(=O)c2ccncc2)c(C#N)cc2c(=O)n3ccccc3nc21 was read as FBA Mtb inh 3.9, CCHFV vOTU inh -14.4 and GDH-TPI counter 4.6.
`O=C(CC1S/C(=N/N=C/c2cccs2)NC1=O)Nc1ccc(Cl)cc1` (centres undefined) gave RecA intein inh 2.7, FBA Mtb inh -2.7, CCHFV vOTU inh 3.8 and GDH-TPI counter 30.7*.
COc1cc(OC)cc(C(=O)NCC2CCN(C(=O)C(=O)c3cc4ccccc4o3)CC2)c1 was read as CCHFV vOTU inh 14.7.
Clc1ccc(C2=C3CCCCn4c(-c5ccccc5)c[n+](c43)C2)cc1 was read as RecA intein inh 33.5*, FBA Mtb inh 11.2, CCHFV vOTU inh -39.8 and GDH-TPI counter 11.0.
O=c1[nH]cccc1-c1nc2ccccc2[nH]1 was read as RecA intein inh -1.0, FBA Mtb inh active, CCHFV vOTU inh -368.0 and GDH-TPI counter 42.4*.
`COc1ccc(/C=N/NC(=O)CC(=O)N/N=C/c2ccc(OC)cc2)cc1` gave RecA intein inh 1.6, FBA Mtb inh -0.2, CCHFV vOTU inh -3.7 and GDH-TPI counter 10.1.
Screening COc1ccc(/C=N/NC(=O)CCc2n[nH]c(=O)[nH]c2=O)cc1O returned RecA intein inh 0.2, FBA Mtb inh 0.9, CCHFV vOTU inh -7.8 and GDH-TPI counter 13.3.
For COc1cc(C(=O)Nc2nc3ccc(S(C)(=O)=O)cc3s2)cc(OC)c1C the results were RecA intein inh -0.4, FBA Mtb inh 9.9, CCHFV vOTU inh -4.3 and GDH-TPI counter 22.5.
Screening Cn1c2ccccc2c(=O)c2c(=O)n(C3CCCCC3)c(-c3ccco3)nc21 returned RecA intein inh -1.0, FBA Mtb inh 0.8, CCHFV vOTU inh 11.4 and GDH-TPI counter 17.0.
Screening COc1ccc(C2CC(c3cccc(C(F)(F)F)c3)=NN2c2ccc(S(N)(=O)=O)cc2)cc1 (centres undefined) returned FBA Mtb inh active, CCHFV vOTU inh -102.5 and GDH-TPI counter 4.2.
O=C(O)c1ccc(N/N=C/c2ccc3c(c2)OCO3)cc1 was read as RecA intein inh -3.7, FBA Mtb inh -5.2, CCHFV vOTU inh 0.7 and GDH-TPI counter 32.8*.
Screening CCN(CC)c1ccc(/C=C2/C(=O)NC(=O)N(CC3CCCO3)C2=O)cc1 (centres undefined) returned RecA intein inh -3.1, FBA Mtb inh -0.8, CCHFV vOTU inh 17.8 and GDH-TPI counter 39.8*.
For O=C(c1cc(=O)[nH]c2ccccc12)N1CCN(c2ccc([N+](=O)[O-])cc2)CC1 the results were RecA intein inh -1.9, FBA Mtb inh -6.7, CCHFV vOTU inh 16.4 and GDH-TPI counter 35.1*.
Screening CN(C)S(=O)(=O)c1ccc(C(=O)OCc2nnc(-c3ccccc3)o2)cc1 returned RecA intein inh 0.8, FBA Mtb inh 0.7, CCHFV vOTU inh 4.5 and GDH-TPI counter 2.5.
`CCc1cc(=O)oc2c(C)c(O)c(CN(C)C)cc12` gave RecA intein inh inactive, FBA Mtb inh active, CCHFV vOTU inh -309.6 and GDH-TPI counter 32.1*.
Screening COc1ccc2c(c1)CCCN2C(=O)C1CCCN(S(=O)(=O)c2ccccc2)C1 (centres undefined) returned CCHFV vOTU inh 4.1.
`COc1ccc(-c2cc(C(F)(F)F)n3nc(N)nc3n2)cc1` gave RecA intein inh -156.4, FBA Mtb inh active and GDH-TPI counter 19.7.
